# Source: PubChem BioAssay AID1159580 (chemical genetic matrix, 2015)
# “And” between values parts separate entries of the source, which are not always exact repeats. Identical values can stand only once. Out of some 5,500 compounds screened, about 2,000 (36%) were called active. Roughly 18% stayed inconclusive and do not appear here. Rule as the data show it: active = normalized growth mostly below about 0.91 (no sharp cut-off); inconclusive = no clear call, values can overlap the other calls; inactive = mostly above about 0.92. Some of the results follow.
# Test: chemical genetic growth profiling, strain panel (AID 1159580);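 also: tested at 20 µM; growth read once vehicle control cultures reached saturation at 30 °C; 1 = growth at the plate median or of vehicle wells; lower values mean less growth of the strain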
# Settings: S. cerevisiae deletion strains, growth OD
structure (smiles),measurement,setting,value
C=C(C)[C@H]1CC=C(C(=O)O)CC1,normalized growth,"locus YAL013W, strain DEP1, stronger effect = lower value",1.01 (inactive)
same,normalized growth,"locus YAL021C, strain ccr4, stronger effect = lower value",0.968 (inactive)
same,normalized growth,"locus YAL026C, strain drs2, stronger effect = lower value",0.958 (inactive)
same,normalized growth,"locus YAL030W, strain snc1, stronger effect = lower value",0.985 (inactive)
same,normalized growth,"locus YBL061C, strain skt5, stronger effect = lower value",0.986 (inactive)
same,normalized growth,"locus YBR009C, strain hhf1, stronger effect = lower value",0.939 (inactive)
same,normalized growth,"locus YBR021W, strain FUR4, stronger effect = lower value",0.82 (active)
same,normalized growth,"locus YBR023C, strain chs3, stronger effect = lower value",0.985 (inactive)
same,normalized growth,"locus YBR171W, strain sec66, stronger effect = lower value",0.961 (inactive)
same,normalized growth,"locus YBR229C, strain ROT2, stronger effect = lower value",1.01 (inactive)
same,normalized growth,"locus YBR231C, strain swc5, stronger effect = lower value",0.939 (inactive)
same,normalized growth,"locus YBR279W, strain paf1, stronger effect = lower value",0.972 (inactive)
same,normalized growth,"locus YCL011C, strain gbp2, stronger effect = lower value",0.973 (inactive)
same,normalized growth,"locus YCL016C, strain dcc1, stronger effect = lower value",0.979 (inactive)
same,normalized growth,"locus YCL029C, strain bik1, stronger effect = lower value",0.938 (inactive)
same,normalized growth,"locus YCL061C, strain MRC1, stronger effect = lower value",0.944 (inactive)
same,normalized growth,"locus YCL069W, strain vba3, stronger effect = lower value",0.984 (inactive)
same,normalized growth,"locus YCR088W, strain abp1, stronger effect = lower value",0.994 (inactive)
same,normalized growth,"locus YDL005C, strain med2, stronger effect = lower value",0.97 (inactive)
same,normalized growth,"locus YDL035C, strain GPR1, stronger effect = lower value",0.926 (inactive)
same,normalized growth,"locus YDL040C, strain nat1, stronger effect = lower value",0.995 (inactive)
same,normalized growth,"locus YDL074C, strain BRE1, stronger effect = lower value",0.945 (inactive)
same,normalized growth,"locus YDL101C, strain DUN1, stronger effect = lower value",0.976 (inactive)
same,normalized growth,"locus YDL134C, strain PPH21, stronger effect = lower value",0.944 (inactive)
same,normalized growth,"locus YDL185W, strain tfp1, stronger effect = lower value",0.871 (active)
same,normalized growth,"locus YDL192W, strain arf1, stronger effect = lower value",0.957 (inactive)
same,normalized growth,"locus YDR001C, strain nth1, stronger effect = lower value",0.986 (inactive)
same,normalized growth,"locus YDR069C, strain doa4, stronger effect = lower value",0.999 (inactive)
same,normalized growth,"locus YDR101C, strain arx1, stronger effect = lower value",0.926 (inactive)
same,normalized growth,"locus YDR137W, strain rgp1, stronger effect = lower value",1.04 (inactive)
same,normalized growth,"locus YDR159W, strain sac3, stronger effect = lower value",0.94 (inactive)
same,normalized growth,"locus YDR162C, strain NBP2, stronger effect = lower value",0.989 (inactive)
same,normalized growth,"locus YDR195W, strain ref2",0.844 (active)
same,normalized growth,"locus YDR297W, strain sur2, stronger effect = lower value",0.971 (inactive)
same,normalized growth,"locus YDR318W, strain mcm21, stronger effect = lower value",0.938 (inactive)
same,normalized growth,"locus YDR334W, strain swr1, stronger effect = lower value",0.971 (inactive)
same,normalized growth,"locus YDR335W, strain msn5, stronger effect = lower value",0.975 (inactive)
same,normalized growth,"locus YDR388W, stronger effect = lower value",0.952 (inactive)
same,normalized growth,"locus YDR392W, strain spt3, stronger effect = lower value",0.934 (inactive)
same,normalized growth,"locus YDR502C, strain sam2, stronger effect = lower value",0.926 (inactive)
same,normalized growth,"locus YEL003W, strain gim4, stronger effect = lower value",0.943 (inactive)
same,normalized growth,"locus YEL037C, strain rad23, stronger effect = lower value",0.988 (inactive)
same,normalized growth,"locus YEL061C, strain CIN8 (second series), stronger effect = lower value",0.991 (inactive)
same,normalized growth,"locus YEL061C, strain CIN8, stronger effect = lower value",1 (inactive)
same,normalized growth,"locus YER015W, strain faa2, stronger effect = lower value",0.98 (inactive)
same,normalized growth,"locus YER016W, strain bim1, stronger effect = lower value",0.992 (inactive)
same,normalized growth,"locus YER110C, stronger effect = lower value",0.925 (inactive)
same,normalized growth,"locus YER111C, strain swi4, stronger effect = lower value",0.98 (inactive)
same,normalized growth,"locus YER155C, strain BEM2 (second series), stronger effect = lower value",1 (inactive)
same,normalized growth,"locus YER155C, strain BEM2, stronger effect = lower value",0.947 (inactive)
same,normalized growth,"locus YER167W, strain BCK2, stronger effect = lower value",0.978 (inactive)
same,normalized growth,"locus YFR010W, strain ubp6, stronger effect = lower value",0.978 (inactive)
same,normalized growth,"locus YGL078C, strain dbp3, stronger effect = lower value",0.804 (active)
same,normalized growth,"locus YGL086W, strain mad1, stronger effect = lower value",0.965 (inactive)
same,normalized growth,"locus YGL167C, strain pmr1, stronger effect = lower value",0.978 (inactive)
same,normalized growth,"locus YGL173C, strain kem1, stronger effect = lower value",0.949 (inactive)
same,normalized growth,"locus YGL227W, strain vid30, stronger effect = lower value",0.975 (inactive)
same,normalized growth,"locus YGL240W, strain doc1, stronger effect = lower value",0.956 (inactive)
same,normalized growth,"locus YGL248W, strain PDE1, stronger effect = lower value",0.97 (inactive)
same,normalized growth,"locus YGL253W, strain hxk2, stronger effect = lower value",0.944 (inactive)
same,normalized growth,"locus YGR135W, strain pre9, stronger effect = lower value",0.903 (inactive)
same,normalized growth,"locus YGR252W, strain gcn5, stronger effect = lower value",0.606 (active)
same,normalized growth,"locus YHR013C, strain ard1, stronger effect = lower value",0.993 (inactive)
same,normalized growth,"locus YHR027C, strain rpn1, stronger effect = lower value",0.96 (inactive)
same,normalized growth,"locus YHR030C, strain SLT2, stronger effect = lower value",0.997 (inactive) and 0.788 (active)
same,normalized growth,"locus YHR079C, strain IRE1 (second series), stronger effect = lower value",0.941 (inactive)
same,normalized growth,"locus YHR079C, strain IRE1, stronger effect = lower value",0.703 (active)
same,normalized growth,"locus YHR094C, strain hxt1, stronger effect = lower value",0.955 (inactive)
same,normalized growth,"locus YHR129C, strain ARP1, stronger effect = lower value",0.984 (inactive)
same,normalized growth,"locus YHR142W, strain chs7, stronger effect = lower value",0.96 (inactive)
same,normalized growth,"locus YHR200W, strain rpn10, stronger effect = lower value",0.961 (inactive)
same,normalized growth,"locus YIL066C, strain RNR3, stronger effect = lower value",0.963 (inactive)
same,normalized growth,"locus YIL073C, strain SPO22, stronger effect = lower value",0.978 (inactive)
same,normalized growth,"locus YIL125W, strain kgd1, stronger effect = lower value",0.78 (active)
same,normalized growth,"locus YIR030C, strain dcg1, stronger effect = lower value",0.961 (inactive)
same,normalized growth,"locus YJL092W, strain hpr5, stronger effect = lower value",0.983 (inactive)
same,normalized growth,"locus YJL095W, strain BCK1 (second series), stronger effect = lower value",0.985 (inactive)
same,normalized growth,"locus YJL095W, strain BCK1, stronger effect = lower value",0.98 (inactive) and 0.786 (active)
same,normalized growth,"locus YJL115W, strain asf1, stronger effect = lower value",0.983 (inactive)
same,normalized growth,"locus YJL129C, strain trk1, stronger effect = lower value",0.911 (inactive)
same,normalized growth,"locus YJL134W, strain LCB3, stronger effect = lower value",0.996 (inactive)
same,normalized growth,"locus YJL154C, strain vps35, stronger effect = lower value",0.99 (inactive)
same,normalized growth,"locus YJL164C, strain tpk1, stronger effect = lower value",0.97 (inactive)
same,normalized growth,"locus YJL166W, strain qcr8, stronger effect = lower value",0.981 (inactive)
same,normalized growth,"locus YJL168C, strain set2, stronger effect = lower value",0.968 (inactive)
same,normalized growth,"locus YJL187C, strain SWE1 (second series), stronger effect = lower value",0.955 (inactive)
same,normalized growth,"locus YJR043C, strain POL32, stronger effect = lower value",0.916 (inactive)
same,normalized growth,"locus YJR066W, strain TOR1, stronger effect = lower value",0.747 (active)
same,normalized growth,"locus YKL009W, strain mrt4, stronger effect = lower value",0.954 (inactive)
